Shown are actives, neighbours in structure and some others; about 19% of the full set was active somewhere.
TDP1 cell noCPT – qHTS for Inhibitors of human tyrosyl-DNA phosphodiesterase 1 (TDP1): qHTS in cells in absence of CPT. DT40 Tdp1-/- hTDP1 cells, no CPT, ATP luminescence, 48 h. Potency, µM (top dose mostly 46.2 µM), for the others: at the top dose activity change, negative = growth inhibition, hits mostly inhibitors. 15% of 420,000 active. AID 686978, 2013; further: potency means the concentration at half of the fitted maximal effect; on the % scale 0 is the no-effect control and ±100 the full control effect; nearly all actives have a fitted effect of over 55% in size
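Growth of hTDP1-complemented DT40 Tdp1-knockout cells is measured by ATP luminescence after at least 48 hr compound exposure at 37 °C, with DMSO substituting for the 20 nM CPT used in the parallel screen.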
BCR signal inh – inhibitors of chronic active B-cell receptor signaling; ABC-DLBCL IkBa-CBG/CBR reporter, luminescence ratio, 4 h; Potency, µM (highest dose often 46.1 µM), for inactives: at the highest dose activity change, negative = inhibition, actives largely listed as inhibitors; 0.05% of 340,000 active; AID 493014; active means well fitted inhibition curve with a large enough effect in the signal ratio, with a control signal flat, not every such curve was filed as active; inconclusive means small, poorly fitted or top-dose-only effect, or effect the other way, or a change in a side signal; the % refers to the signal ratio;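 further: potency means the concentration at half of the fitted maximal effect; plate controls were basal doxycycline-induced cells for no effect and cells given 10 µM MG132 for full effect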
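TMD8 ABC-DLBCL cells carrying doxycycline-inducible green luciferase fused to IkappaBalpha plus unfused red luciferase were exposed to compounds (up to 46 uM) for 4 hrs at 37C. Activity came from the overlap-corrected green/red luminescence ratio.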
MCF10A rerep – induces DNA re-replication in MCF 10a normal breast cells; 2.9% of 350,000 active; MCF 10A DNA re-replication, Hoechst nuclear intensity, 48 h; Potency, µM (series often up to 46.1 µM), inactives show at the highest dose activity, positive = re-replication, hits mostly activators; further: potency means the concentration at half of the fitted maximal effect; % of control where 0% means no effect; nearly all actives have a fitted effect of over 50% in size
TDP1 cell CPT – DT40-hTDP1 cell growth loss with CPT. chicken DT40 Tdp1-/-;hTDP1 cells + 20 nM CPT, ATP luminescence, 48 h. 12% of 420,000 active. Potency, µM (top dose mostly 46.2 µM), inactives show top-dose activity change, negative = growth inhibition, actives largely listed as inhibitors; further: potency means the concentration at half of the fitted maximal effect; on the % scale 0 is the no-effect control and ±100 the full control effect; nearly all actives have a fitted effect of over 55% in size
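Chicken DT40 Tdp1-/- cells stably complemented with human TDP1 were seeded at 400 cells/well in medium containing 20 nM camptothecin, exposed to pin-transferred compounds, and grown at 37 °C for at least 48 hr. Viability was read as ATP luminescence.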
IL1B secr inh – blocks inflammasome-driven IL-1 beta release; THP-1 LPS/ATP IL-1B secretion, AlphaLISA, 16 h; active compounds read low; activity change, % at 57.5 µM; 4.7% of 360,000 active; in the data active means activity change below about -50%; inconclusive means mostly about -30% to -49%; further: on the % scale 0 is the no-effect control and ±100 the full control effect
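Secreted IL-1B measured by AlphaLISA bead assay after 16 h compound exposure of THP-1 cells; compounds (final up to 57.5 uM) added 1 h before LPS (250 ng/mL) and ATP (1.25 mM) stimulation; lower signal means less secretion.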
SW480 rerep – induces DNA re-replication in SW480 colon adenocarcinoma cells; SW480 DNA re-replication, Hoechst DNA content imaging, 48 h; Potency, µM (titrated, usually from 46.1 µM), for the others: top-dose re-replication activation, usual class: activators; 1.8% of 340,000 active; further: potency means the concentration at half of the fitted maximal effect; % of control where 0% means no effect; nearly all actives have a fitted effect of over 55% in size
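Readout is total intensity of Hoechst-stained nuclei, excited at 405 nm and collected at 500-530 nm. Compound treatment lasted 48 hr at 37 C in 5% CO2 before staining.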
Starred values were filed as active, the others as inactive; ? = inconclusive; . = not tested or not shown; ! = not active in a repeat; [ ] = another dose, or the depositor's remark. Unless noted, the call rests on the fitted dose curve; in most records, active means well fitted curve in the direction sought with a large enough effect; inconclusive means small, poorly fitted or top-dose-only effect, or another doubt; inactive means no such curve, though single readings can be large; an effect the other way counts as inactive or inconclusive.

SMILES	TDP1 cell noCPT	BCR signal inh	MCF10A rerep	TDP1 cell CPT	IL1B secr inh	SW480 rerep
COc1ccc(-c2noc(-c3ccccc3-c3ccccc3)n2)cc1OC	26µM*	?	24%	?	19	-1%
CCn1nc(C)cc1C(=O)N1CCCC(Nc2ccc(C(C)C)cc2)C1 (configuration not stated)	?	-22%	?	-28%	-1	-3%
O=C(NC(c1ccccc1)c1ccccc1)c1ccc(CO)cc1	-8%	1%	0%	12%	-12	-15%
Cc1ccc(S(=O)(=O)/C(=C/Cl)NC(=O)c2ccccc2)cc1	15µM*	?	4.1µM*	18µM*	-73*	13µM*
Cc1nc(C(F)(F)F)ccc1C(=O)N1CCC1(C)C(=O)NS(=O)(=O)c1ccc2ccccc2c1 (configuration not stated)	5%	.	.	-6%	0	.
Cc1ccc(S(=O)(=O)NC(CC(C)C)C(=O)N2CCOCCOCCOCC2)cc1 (configuration not stated)	3%	8%	-1%	6%	7	6%
COc1cc(C(=O)NC(=S)N(CCC#N)Cc2cccnc2)cc(OC)c1OC	?	3%	-1%	-11%	9	-8%
COc1cc(-c2nnc(COC(=O)c3ccc(C)o3)o2)cc(OC)c1OC	?	-5%	4%	?	2	-8%
Cc1cccc(NC(=O)N2CCCc3ccccc32)c1C	-5%	-1%	5%	-19%	-8	-7%
COc1ccc(-c2ccnc3nc(Sc4ncc(C(F)(F)F)cc4Cl)nn23)cc1	-15%	-5%	-2%	-23%	-27	6%
CCOc1cccc2cc(-c3nc4sc5c(c4c(=O)[nH]3)CCC(C(C)(C)C)C5)c(=O)oc12 (configuration not stated)	-3%	.	.	-6%	.	.
COCCN1C[C@@H](CO)O[C@@H](n2cnc3c(N4CCN(c5ccccc5)CC4)ncnc32)C1	?	.	.	-17%	34	.
COc1ccc(C2CN=NC2C(=O)c2ccccc2)cc1 (configuration not stated)	?	?	5%	-10%	-29	-1%
OC[C@@H]1CN(Cc2cccnc2)C[C@H](n2cnc3c(N4CCN(c5ccccc5)CC4)ncnc32)O1	16µM*	.	.	?	-79*	.
CCN(CCn1cccn1)C(=O)c1cc(COc2ccccc2SC)on1	?	1%	5%	?	-9	0%
COc1ccc(CNC(=O)c2cn(Cc3ccccc3OC)c(=O)s2)cc1	-24%	.	.	-30%	-14	.
CCOc1ccccc1NC(=O)N1c2ccccc2Sc2ccccc21	26µM*	.	.	?	.	.
CN(C)C(=O)c1ccc(NC(=O)c2cccc(S(=O)(=O)N3CCN(Cc4ccccc4)CC3)c2)cc1	18µM*	.	6%	15µM*	-2	-3%
COCc1cc(N2CCCCC2)nc(-c2ccccc2)n1	18µM*	1%	?	10µM*	2	11%
CC(=O)Nc1ccccc1C(=O)N1CCN(c2cccc(C)c2C)CC1	1%	-18%	2%	-28%	-27	0%
CCCNC(=S)Nc1ccc(Oc2ccccc2)cc1	16µM*	-2%	22%	?	-7	?
CN(C)C1=NCC(CSC(=N)N)S1 (configuration not stated)	-17%	-15%	?	?	?	8.2µM*
Cc1cc(C)c(NS(=O)(=O)c2ccc3c(c2)NC(=O)CCS3)c(C)c1	15µM*	2%	9%	?	0	17%
O=C(Nc1cccc(Cl)c1)c1csc(-c2ccccc2)n1	-29%	5%	20%	-23%	-6	-13%
COCCNC(=S)NN=C1CCC(c2ccccc2)CC1 (configuration not stated)	5.2µM*	?	11%	?	14	?
SMILES	TDP1 cell noCPT	BCR signal inh	MCF10A rerep	TDP1 cell CPT	IL1B secr inh	SW480 rerep
O=C(NCCS(=O)(=O)N1CCN(c2ccccc2F)CC1)C(c1ccccc1)c1ccccc1	-20%	.	.	-7%	.	.
Cc1ccc2c(c1)N(C(=O)CCC(=O)NCCCN1CCN(C)CC1)CC(C)O2 (configuration not stated)	12%	4%	2%	5%	-15	4%
CSc1ccc(/C=N/N(C)S(=O)(=O)c2ccc(C)cc2)cc1	7.3µM*	5%	6%	?	-15	-3%
Cc1ccc(S(=O)(=O)Nc2ccc3ccccc3c2[N+](=O)[O-])cc1	?	.	18µM*	?	25	-4%
CCOC(=O)CNc1nc(C#N)nc(N2CCOCC2)n1	?	-3%	?	13µM*!	-90*	-2%
CCn1c(=N)n(CC(O)c2ccco2)c2ccccc21 (configuration not stated)	-15%	4%	?	-7%	-9	-5%
O=C(C1CCC(CNc2c(N3CCCCC3)c(=O)c2=O)CC1)N1CCc2ccccc2C1 (configuration not stated)	16µM*	0%	8%	?	-7	-2%
CCCn1c(SCN2C(=O)c3ccccc3C2=O)nc2cc(Cl)ccc2c1=O	23µM*	13%	0%	21µM*	5	-4%
COc1ccc2[nH]c3c(c2c1)CCN1C(=O)C(CC(=O)NCCN2CCOCC2)C[C@H](C(=O)N2CCCCC2)[C@@]31C (some centres not stated)	-15%	-1%	-1%	-6%	-6	-32%
C#CCOCCOCCOCCNc1nc(N2CCN(C(=O)[C@H](CCCCN)n3cc([C@@H](N)[C@H](C)CC)nn3)CC2)nc(N2CCN(C(=O)[C@H](CCC(=O)O)n3cc([C@@H](N)CCSC)nn3)CC2)n1	8%	7%	20%	29%	46	2%
O=C(CN1CCN(S(=O)(=O)c2ccc(Cl)cc2)CC1)N1CCCC1	-1%	-5%	2%	-17%	-2	3%
CCOC(=O)C1CCCN(C(=O)CN2C(=O)/C(=C/c3ccc(OC)cc3)Oc3ccccc32)C1 (configuration not stated)	13µM*	-1%	?	?	-20	5%
COc1ccc(C(=O)CCS(=O)(=O)c2ccc(C)cc2)cc1	2.3µM*	?	?	2.6µM*	?	?
C=CCNc1nc(Cl)nc(NCc2ccco2)n1	-5%	-1%	-1%	-22%	6	-4%
CCOc1ccccc1-c1nc(-c2ccc(NC(=O)c3ccc(Br)o3)cc2)no1	?	-12%	?	23µM*	-18	-2%
CCN=c1scc(-c2ccco2)n1/N=C/c1ccc(O)cc1	-25%	?	23µM*	?	-30	3%
Cc1cccc(-c2c3c(=O)n(C)c(=O)n(C)c3cn2-c2cc(N)c(Cl)cc2Cl)c1	3.7µM*	.	.	5.8µM*	.	.
C[C@H](CO)N1C[C@H](C)[C@@H](CN(C)Cc2ccncc2)OCc2cnnn2CCCC1=O	-8%	.	.	-5%	13	.
Cc1ccc(NC(=O)NNS(=O)(=O)c2ccc(Br)cc2)cc1	-15%	-1%	-1%	-4%	-1	-2%
C=CCOCCN(CC)CC	6%	-1%	2%	27%	25	-4%
COc1ccc(C(O)c2ncc(-c3cccc(C(F)(F)F)c3)[nH]2)cc1F (configuration not stated)	?	.	.	16µM*	-25	.

Bioassay records as filed in PubChem BioAssay.
